# Assay results from the supplement of paper PMC3334620.
# Over roughly 33,000 sequences, “E-score (-0.5 to 0.5)” has its median near -0.016; the highest 2% begin near 0.32. The sample holds the highest values, similar sequences and a random draw of the others, so the mix is not that of the screen.
# Biological target: T1, Stp1 (UniProt B3LFK1)
# T1 sequence: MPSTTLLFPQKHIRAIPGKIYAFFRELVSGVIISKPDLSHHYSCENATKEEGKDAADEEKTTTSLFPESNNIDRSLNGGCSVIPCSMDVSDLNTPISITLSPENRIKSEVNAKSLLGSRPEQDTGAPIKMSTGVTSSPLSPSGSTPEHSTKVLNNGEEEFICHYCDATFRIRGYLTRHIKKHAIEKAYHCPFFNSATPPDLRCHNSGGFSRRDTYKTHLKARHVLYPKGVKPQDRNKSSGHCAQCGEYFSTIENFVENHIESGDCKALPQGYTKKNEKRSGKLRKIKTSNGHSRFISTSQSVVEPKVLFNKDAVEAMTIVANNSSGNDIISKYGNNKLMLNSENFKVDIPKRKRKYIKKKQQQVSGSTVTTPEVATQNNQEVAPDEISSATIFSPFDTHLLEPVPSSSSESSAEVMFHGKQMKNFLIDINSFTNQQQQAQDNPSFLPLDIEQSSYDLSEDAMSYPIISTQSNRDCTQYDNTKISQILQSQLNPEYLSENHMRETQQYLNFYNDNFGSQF
# Experiment: PBM E-score (8-mer binding enrichment) (E-score (-0.5 to 0.5)); higher = stronger / more preferred TF binding
# Settings: protein concentration: 200 nM; construct: GST-full length
# Method in brief: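 Each ungapped eight-base word and its reverse complement, pooled, received an E-score from the Universal PBM Analysis Suite. Underlying scans, normalised with masliner, recorded fluorescent anti-GST bound to GST-tagged yeast transcription factors. These were applied at about 100-200 nM to universal all-10-mer Agilent arrays double-stranded by primer extension.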
row,Sequence,PBM E-score
1,CCCGGCTC,-0.238
2,CGCGTCCG,-0.0671
3,AAACGGTG,0.1
4,AGCCGCGC,0.424
5,AAACGGTA,0.166
6,CCCCGCAC,-0.00823
7,AGTAGACA,0.0181
8,GCCGCCTA,0.185
9,AAGGCGCA,0.316
10,AACGATTG,0.0458
11,CGAAGTGA,0.00778
12,GGCGCGTA,0.186
13,ACTTTTGG,-0.0182
14,CGCCTTGC,0.35
15,GGGCGCCC,0.255
16,ACAGTGCG,-0.022
17,GCGCTGCA,0.232
18,GGGGCAAA,0.0199
19,ATACACTG,0.0725
20,AGGTGAGA,-0.0297
21,CTAGGTCC,-0.102
22,GGTGGTTA,0.00324
23,CGCACGCA,-0.00526
24,CCCGGCGG,-0.317
25,AAGGCACC,0.402

row,Sequence,PBM E-score
1,AGCGCCGC,0.481
2,ATTCCGTA,0.106
3,GATGCCCC,-0.129
4,GAATAGTC,-0.205
5,CATGGTTA,0.105
6,AGCCAAAG,-0.00729
7,CTCGTGCC,0.294
8,GCGGCTCC,0.315
9,GAGGCGGA,-0.00688
10,ATCAGGTC,-0.114
11,ACAAGGGC,-0.0113
12,AGGGCACG,0.302
13,AGTCAAGA,-0.0455
14,ATCGGCAG,-0.00845
15,ACGGCCGG,0.0865
16,AAAGAACA,-0.0165
17,AACCGTAC,-0.0138
18,GCCGTGGA,0.402
19,CGGTATGC,-0.0255
20,AGAGCCGG,-0.0632
21,AACCGCGC,0.167
22,AGGGCATA,0.128
23,GCACTAAC,0.042
24,CCGGCTCC,-0.129
25,CAATACGC,0.175

row,Sequence,PBM E-score
1,AAAGCGGG,-0.19
2,CGTGCCAG,0.172
3,CGCGCCTC,0.377
4,GGTGCCGA,0.288
5,CTAACAGC,0.0206
6,CAGAAAGG,0.0864
7,AATGCGGT,-0.0107
8,CCGGCTCG,-0.0179
9,GCCGCCGC,0.424
10,AAGACGGA,-0.0847
11,AAAGCGGA,0.0227
12,AGTGCGGG,-0.0896
13,GTGGCACA,0.125
14,CAAGGCCG,0.103
15,AGGCAACG,0.0557
16,AGAATCTC,-0.0977
17,TCGGCAAA,0.0291
18,AGCCGTAG,0.392
19,CTTATAAA,0.115
20,AACGCGCT,0.0273
21,ATTCGAAT,0.0494
22,AAATAAGG,0.0174
23,CGCGATTC,0.118
24,ACCGCTTA,-0.238
25,CCGCGACG,0.197

row,Sequence,PBM E-score
1,ATGCGGGC,0.0547
2,CACAGAAA,-0.00471
3,AGCGGCAA,0.321
4,AATGGCGT,0.161
5,GGGAGGCA,0.00612
6,CGCCTCAG,0.289
7,CGGCACTA,0.446
8,ACGCGCGG,0.316
9,AAGCCGCG,0.418
10,AGACGGCA,0.449
11,AGGGCATG,0.0868
12,CACCGACA,0.0706
13,ACACCGCG,0.0308
14,TTCAACAA,0.167
15,CGAGGCAG,0.12
16,ACAGGGCG,0.351
17,CAAACGGG,0.175
18,AATGGCAC,0.275
19,CACGGCGG,0.417
20,GCTACACC,-0.0559
21,GTGCGGCA,0.469
22,AGCGCCGG,0.174
23,ATGGGAAC,-0.132
24,GGGCGGAA,-0.0696
25,ACGCCTCG,0.381

row,Sequence,PBM E-score
1,ATGTGGCG,0.322
2,GGACAATA,0.0607
3,AGCAGGCT,-0.098
4,ACCGAAAT,0.0238
5,ATCGGCAA,0.106
6,CAAGAGCC,0.21
7,ATCAATGG,-0.0372
8,ACGGCGAG,0.437
9,AACTGCCG,0.329
10,GACGGCAA,0.325
11,ACAGCTCT,-0.306
12,CAAAGGCG,0.129
13,ATGGCATG,0.22
14,ACCAGAGC,-0.0074
15,ACTAAGGA,-0.105
16,CACGGCAG,0.428
17,AAGGCAGA,-0.164
18,AAGGCAGT,0.103
19,CACGGGGG,-0.208
20,AATGCGGG,0.174
21,ACTGTTCC,-0.131
22,AGGGGACA,-0.145
23,GCCTCACA,0.263
24,GACGCGCA,-0.105
25,ACGCGCCC,0.289

row,Sequence,PBM E-score
1,AGATGCCT,0.107
2,CCGTACAA,0.35
3,ATGGGTCA,-0.255
4,CATATTCC,-0.14
5,CTGCCGGA,0.02
6,CGGGCATA,-0.155
7,CCCGTTTA,0.185
8,GGGCGCAC,-0.0463
9,CCAGCCGC,0.125
10,ATCTCACG,0.015
11,GGACGGCC,0.16
12,AGGCGCTA,0.358
13,CATATATA,0.256
14,ACCGCTCA,0.0634
15,CGAGTCCG,0.128
16,AACGGCCA,0.214
17,CCGTGCTC,0.261
18,AGAGCGGC,0.307
19,GACGCGGC,0.466
20,GGGCGTAC,-0.134
21,GGGCAGCA,-0.122
22,GGCGCCTA,0.362
23,AAGGCAAT,0.253
24,CAGCGCCC,0.188
25,CGGCGCCA,0.463

row,Sequence,PBM E-score
1,AAAATGCA,-0.0731
2,GGGAGACC,-0.355
3,CAATAACC,0.0421
4,AAATGCCT,0.285
5,GGGCGTAA,-0.0217
6,CGTACGCC,0.233
7,AACGGCTA,0.372
8,CGCGAGGC,0.421
9,GAAGCGGC,0.426
10,ACAACGAT,0.00545
11,ATGGTGCC,0.372
12,GGAAACTA,-0.133
13,CTAAACTA,-0.0468
14,CTCTGGTA,-0.177
15,AGCGGGGC,0.0451
16,GCGCGGAC,0.256
17,CACTCGGC,0.28
18,AACTTGGA,0.0205
19,AGGTGGCA,0.218
20,ACCAGATG,-0.146
21,GTGGTGTA,0.0559
22,ACGGCATG,0.422
23,TCTCCGCA,-0.0488
24,GGGCGGGA,-0.11
25,GCAGCGGC,0.32

row,Sequence,PBM E-score
1,CACGCGGG,0.143
2,CGGCAGCA,0.333
3,AGGCATTA,0.228
4,CAAGACCA,-0.15
5,CGAAAGGC,0.355
6,CATAGGGC,0.152
7,CCCTGGTC,-0.41
8,ATACGCCA,0.0267
9,CCGTATGA,0.337
10,CAACGGCG,0.429
11,CTGCACTC,0.109
12,GAGATAGA,-0.0115
13,CCAAACGC,0.0617
14,CTTTTAGA,0.0884
15,AAGTCCGT,-0.0471
16,ATGTGGCC,0.0349
17,ACAGGGGT,-0.338
18,TGGCAACA,0.195
19,ACTCCGCG,0.068
20,TCACCGCA,-0.0824
21,GAGATATC,0.0576
22,AAGCACGG,0.295
23,AGATCCTG,-0.32
24,ATACAGAC,-0.0347
25,GAGGCCCC,-0.125

row,Sequence,PBM E-score
1,AGTTCGCC,0.159
2,CCCCGTGA,-0.14
3,AGGACGGG,-0.271
4,ATGCCACG,0.275
5,ATGCGGTG,-0.103
6,ATGCCGAG,0.31
7,ACCCGTGG,-0.0825
8,ATGCCGTC,0.406
9,ACGCCGCC,0.355
10,AGGCCTTC,-0.188
11,CGAGCCGA,0.124
12,CCAGGCGG,-0.0554
13,GAAGCGCC,0.337
14,AAGACGGC,0.318
15,CATAATGC,0.0509
16,AACGCCAC,0.245
17,GCTGCCAC,0.0537
18,CAGGGGCA,-0.0911
19,GAGCAGAA,-0.0386
